Only some compounds are listed: those with a hit (about 0.43% of all), similar ones and a draw of the others.
Rango release inh = inhibition of RanGTP-driven Rango-importin beta dissociation; O95149+P62826; Biochemical FRET Rango-importin beta, RanGTP-induced dissociation; Potency, µM (doses to about 46.1 µM), without a hit: at the highest dose activity change, negative = inhibition; 340,000 tested, 0.071% active; AID 540253; calls by dose curve; further: potency means the concentration at half of the fitted maximal effect; % of control where 0% means no effect; nearly all actives have a fitted effect of over 45% in size
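Rango/importin beta premix (0.1/0.25 uM final), PBS + 1 mM DTT + 0.02% Tween-20 + 0.1% BSA; cpd 5 min RT; FRET pre-read; + RanGTP-RCC1 (0.6 uM Ran, 2 mM GTP, 0.2 uM RCC1); 45 min RT; FRET post-read, ex 430, em 486/530 nm.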
B2AR arrestin = recruits beta-arrestin to the human beta2-adrenergic receptor; P07550; beta-arrestin recruitment to beta2AR, cell-based reporter; Potency, µM (series often up to 46.1 µM), for the others: at the top dose activation, actives largely listed as activators; 330,000 tested, 0.02% active; AID 492947;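 further: potency means the concentration at half of the fitted maximal effect; 0% = DMSO controls and full agonism = EC100 isoproterenol or metaproterenol; nearly all actives have a fitted effect of over 65% in size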
Target sequence (P07550 whole entry, looked up): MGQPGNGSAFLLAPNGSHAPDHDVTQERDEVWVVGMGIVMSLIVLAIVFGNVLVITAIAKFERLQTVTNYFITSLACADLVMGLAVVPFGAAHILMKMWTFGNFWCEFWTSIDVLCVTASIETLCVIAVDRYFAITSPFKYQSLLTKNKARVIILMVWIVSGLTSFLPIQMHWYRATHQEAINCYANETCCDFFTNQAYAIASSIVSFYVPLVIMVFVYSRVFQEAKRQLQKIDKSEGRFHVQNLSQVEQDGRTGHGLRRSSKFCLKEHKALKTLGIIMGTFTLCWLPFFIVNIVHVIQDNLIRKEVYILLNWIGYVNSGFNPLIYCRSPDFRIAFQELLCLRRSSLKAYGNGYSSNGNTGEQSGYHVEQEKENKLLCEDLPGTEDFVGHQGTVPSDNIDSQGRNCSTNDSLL
CCT modulator = cytosolic chaperonin activity modulation; purified chaperonin ATPase assay, HTRF ADP detection, 30 min; activity change, % (no concentration beside the values), hits read low; 360,000 tested, 0.3% active; AID 651819; in the data active means activity change below about -30%; further: on the % scale 0 is the no-effect control and ±100 the full control effect
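Nucleotide hydrolysis assay: TRiC at 20–40 nM final (set by batch activity) with 10 uM ATP, 30 min at 37 °C, in presence of 76 uM compound. Detection by competitive ADP HTRF, 30 min ambient.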
MmCpn inh = M. maripaludis TRiC chaperonin inhibition; AID 504842; 330,000 tested, 0.031% active; purified Mm-Cpn ATPase, ADP Transcreener TR-FRET; Potency, µM (doses to about 76.9 µM), without a hit: at the highest dose activity, negative = inhibition, most hits filed as inhibitors; further: potency means the concentration at half of the fitted maximal effect; on the % scale 0 is the no-effect control and ±100 the full control effect; nearly all actives have a fitted effect of over 80% in size
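ATP (10 uM final) was added to archaeal chaperonin (25 nM final) after 10 min exposure to test compound at 37°C; after 30 min further incubation, ADP was detected by competitive TR-FRET.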
Rango-impB inh = Rango-importin beta binding inhibition | Q14974 | Rango CFP/YFP FRET sensor + importin beta, 45 min | Potency, µM (series often up to 92.2 µM), without a hit: at the top dose inhibition of complex formation | 340,000 tested, 0.031% active; calls by dose curve;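 further: potency means the concentration at half of the fitted maximal effect; 0% = DMSO wells and 100% = buffer wells lacking importin beta; nearly all actives have a fitted effect of over 15% in size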
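Inhibition scored from the CFP 486 nm/YFP 530 nm FRET ratio 45 min after adding 0.125 microM importin beta to 50 nM Rango biosensor preincubated 5 min with compound (room temperature, PBS with DTT, Tween-20, BSA). No-importin wells as positive control.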
Active calls of the source: *; ? = inconclusive; . = no result given; [ ] = another dose, or the depositor's remark. Unless noted, the call rests on the fitted dose curve; in most records, active means well fitted curve in the direction sought with a large enough effect; inconclusive means small, poorly fitted or top-dose-only effect, or another doubt; inactive means no such curve, though single readings can be large; an effect the other way counts as inactive or inconclusive.

SMILES | Rango release inh | B2AR arrestin | CCT modulator | MmCpn inh | Rango-impB inh
CCCC[C@]12Cc3cc(C#N)ccc3C(O1)c1c(cc(-c3ccccc3)oc1=O)O2 | . | 0%[9.22 µM] | . | -5%[15.4 µM] | .
CCOc1ccc(OCCC(=O)OCC(=O)Nc2ccc(Cl)cn2)cc1 | -17% | 0% | -33* | 2% | -3%
CCCCN(C(=O)c1ccc(N2C(=O)c3ccccc3C2=O)cc1)c1c(N)n(CC(C)C)c(=O)[nH]c1=O | -11% | 0% | -2 | -4% | -3%
CCN(C(=O)COC(=O)c1cccnc1)c1cccc2ccccc12 | -1% | 0% | -50* | -1% | 2%
COc1ccc(C(=O)NC(=S)Nc2cccc3ncccc23)cc1[N+](=O)[O-] | ? | 0% | 0 | 1% | 1%
CCN1C=C(Cc2ccccc2C)C2=C(C1)C(c1ccccc1C)C(C#N)=C(N)O2 (centres undefined) | 8.2µM* | 3% | -1 | -1% | ?
COC(=O)c1nn(-c2nc(-c3cccc(OC)c3)cc(C(F)(F)F)n2)cc1[N+](=O)[O-] | 16% | 0% | 0 | 1% | 0%
O=C(O)c1ccnc2c(O)cccc12 | . | 0% | . | 3% | .
O=C(CSc1nc2ccccc2c(=O)n1-c1ccc(F)cc1)Nc1cc(S(=O)(=O)N2CCOCC2)ccc1Cl | 4% | 16µM* | -3 | -15% | -4%
CS(=O)(=O)N(CC(=O)NCCSC1CCCCC1)c1cccc(F)c1 | 22% | 0% | -2 | 0% | 4%
COC(=O)CCCC(=O)NC1CCCc2c1cnn2-c1ccc(F)cc1F (centres undefined) | -4% | 0% | 1 | 0% | 0%
COc1cc(C)ccc1NC(=O)c1ccc(S(=O)(=O)N2CCOCC2)cc1 | -21% | 0% | -30* | -1% | -5%
Cc1ccc(C)c(C(O)c2ncc(-c3ccccc3Cl)[nH]2)c1 (centres undefined) | . | . | 1 | . | .
O=C(Nc1c(F)cc(F)cc1Br)c1ccco1 | -10% | 0% | -101* | 0% | 0%
O=C(COC(=O)Cc1ccccc1F)Nc1ccc(Cl)cn1 | -17% | 0% | -33* | 2% | -6%
CCC(=O)NC(c1cccs1)c1cc(Br)c2cccnc2c1O (centres undefined) | . | -1% | . | -1% | .
Cn1nnnc1Sc1ncnc2scc(-c3cc4ccccc4o3)c12 | 11% | 0% | . | 40µM* | 0%
Cc1cc(OCCn2ccnc2)cc(C(C)C)c1 | 1% | -3% | -3 | 0% | -2%
COc1ccccc1-c1noc2c1C(=O)N(Cc1cn(C3CCCC3)nn1)CC2 | . | . | -38* | . | .
CC(C)(C)c1ccc(OCC(O)CN2CCc3ccccc3C2)cc1 (centres undefined) | 16% | . | -57* | . | 8%
COc1cc(/C=C/C(=O)OCC(=O)N2CCCc3ccccc32)ccc1O | 15µM* | 0% | 1 | 0% | ?
O=c1oc2ccccc2c2c1C1O[C@](c3ccsc3)(Cc3ccccc31)O2 | . | -3%[9.22 µM] | . | -13%[15.4 µM] | .
O=C(c1cccnc1)N1CCc2ccccc2C1 | 14% | -1% | 0 | 56µM* | 1%
COc1cc(/C=C2\SC(c3ccccc3)=NC2=O)cc(Cl)c1O | -41% | 0% | -43* | 0% | ?
CC(=O)Nc1cccc(NC(=O)Cc2nc(-c3ccccc3)sc2-c2ccc(C)cc2)c1 | -7% | 1% | -3 | ? | ?
SMILES | Rango release inh | B2AR arrestin | CCT modulator | MmCpn inh | Rango-impB inh
Cc1ccccc1Oc1ccc2c(c1)[C@@H]1C[C@H]3[C@@H](C(=O)N1CC2)[C@H](C)ON3C | -18% | . | 1 | . | -6%
COC(=O)c1c(-c2ccccc2OC)sc2ccccc12 | 11% | 0% | 2 | 35µM* | 0%
CN(C)C(=S)Oc1ccccc1C1SCCS1 | . | . | 0 | . | .
Cc1cccc(NC(=O)CNCC(=O)Nc2cccc(C)c2C)c1C | 24% | 0% | -49* | 1% | -2%
CC(c1cccs1)N(Cc1ccco1)C(=S)Nc1ccc(F)c(Cl)c1 (centres undefined) | 7% | 0% | -59* | 1% | -2%
O=C(COC(=O)/C=C/c1ccccc1Cl)NCCc1ccc(Cl)cc1Cl | 0% | 3% | -39* | 2% | -1%
Cc1ccc(N(C(=O)c2csnn2)C(C(=O)NC2CCCC2)c2ccccn2)c(C)c1 (centres undefined) | 13% | 0% | -4 | 1% | 4%
O=C(CN1C(=O)CCSc2ccccc21)NC1CCCCC1 | 10% | 0% | -36* | -1% | 1%
CN(C)c1cccc(C(=O)NCc2ccc3c(c2)OCO3)c1 | 0% | 0% | -40* | -5% | -4%
Cc1cccc(NC(=O)CCc2ccccc2)c1C | -7% | -2% | -49* | 1% | 0%
CSCCCNC(=S)N(C)CC(=O)Nc1ccc(C)cc1 | -23% | 0% | -3 | 4% | 3%
CCOC(=O)c1cnn(-c2ccc(NS(=O)(=O)c3ccc(Cl)cc3)cc2)c1C(F)(F)F | 1% | 5% | -98* | -2% | 1%
COc1ccc2c(-c3ccc(SC)cc3)c(-c3ccc(S(C)(=O)=O)cc3)sc2c1 | ? | -1% | 0 | -11% | ?
COc1ccccc1N(Cc1ccccc1)S(=O)(=O)c1cccc(C(=O)Nc2cccc(C)n2)c1 | -7% | 0% | -1 | 2% | 1%
Cc1nnc(SCC(=O)N2CCN(c3ccccc3F)CC2)n1C1CC1 | 11% | 0% | -97* | 1% | 1%
Cc1nnc(SCC(=O)NCc2ccco2)n1Cc1ccccc1 | 1% | 0% | 1 | 0% | 1%
CCCn1c(SCC(=O)NCc2ccco2)nnc1C(C)C | -5% | 0% | -42* | 0% | 0%
COc1cccc(-c2csc(N3CCC(C(N)=O)CC3)n2)c1 | . | . | . | -3% | .
CSc1cccc(NC(=S)NC(=O)c2cccnc2)c1 | -10% | -1% | 1 | 0% | 1%
C[C@@H]1CN([C@@H](C)CO)C(=O)c2cc(NC(=O)C3CC3)ccc2O[C@@H]1CN(C)Cc1ccc(Cl)c(Cl)c1 | 17% | -1% | -41* | 0% | 1%
O=C(CCc1nc2ccccc2s1)NC1CCOC1=O (centres undefined) | 9% | 0% | -1 | 0% | 2%
CCC(=O)Nc1nc(-c2cc([N+](=O)[O-])cs2)cs1 | -27% | 0% | 2 | 35µM* | ?
COc1ccc(CCNC(=O)C2CCN(S(=O)(=O)c3cccc4nsnc34)CC2)cc1OC | -2% | -1% | 0 | -6% | 4%
CCN1C=C(Cc2ccc(F)cc2)C2=C(C1)C(c1ccc(F)cc1)C(C#N)=C(N)O2 (centres undefined) | ? | 0% | 1 | 2% | ?
COc1ccc(-c2ccnc(-c3ccc(O)cc3)n2)cc1 | -7% | 0% | -2 | ? | 0%
COc1ccc(S(=O)(=O)Nc2cc3c4c(c2)CCN4C(=O)CC3)cc1OC | 20% | 3% | 4 | 2% | -4%
